PubChem BioAssay (Tox21)
Records with an inconclusive call do not appear. Calls of active or inactive are those of the source. Unless noted, calls follow the shape of the dose curve; as a rule, active = well fitted curve in the direction sought with a large enough effect in the repeat runs; inconclusive = weak or mixed curves; inactive = no such curve, though single readings can be large; an effect the other way counts as inactive or inconclusive.

What was measured:
[1] = target: Luciferin 4-monooxygenase (Photinus pyralis) (UniProt P08659); experiment: qHTS assay to identify small molecule inhibitors of firefly luciferase (AID 1224835); also: nearly all actives have a fitted effect of over 25% in size; also: potency is read from the fitted curve at half-maximal effect
Outline: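 Quantitative HTS format; KM concentrations of both substrates. Purified P. pyralis FLuc activity quantified from luminescence images.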

[2] = qHTS assay to identify small molecule agonists of the constitutive androstane receptor (CAR) signaling pathway - cell viability counter screen (AID 1224836); also: nearly all actives have a fitted effect of over 45% in size; also: potency is read from the fitted curve at half-maximal effect
Outline: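 Viability read-out: CellTiter-Fluor fluorescence after 23 h compound exposure at 37 C/5% CO2 in double-stable HepG2-CYP2B6-hCAR cells, with PK11195 present at 0.75 uM final; compounds tested in 15-point titration.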

[3] = qHTS assay to identify small molecule antagonists of the constitutive androstane receptor (CAR) signaling pathway - cell viability counter screen (AID 1224837); also: nearly all actives have a fitted effect of over 45% in size; also: potency is read from the fitted curve at half-maximal effect
Outline: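 Cytotoxicity counter-screen: CellTiter-Fluor fluorescence after 23 h compound exposure (15-point qHTS) in double-stable HepG2-CYP2B6-hCAR cells, with 50 nM CITCO added.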

[4] = target: Nuclear receptor subfamily 1 group I member 3 (Homo sapiens) (UniProt Q14994); experiment: qHTS assay to identify small molecule antagonists of the constitutive androstane receptor (CAR) signaling pathway (AID 1224838);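 also: HepG2 cells stably expressing hCAR with CYP2B6 luciferase reporter stimulated by CITCO; nearly all actives have a fitted effect of over 40% in size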; also: potency is read from the fitted curve at half-maximal effect
Outline: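 Antagonism measured as luciferase signal (ONE-Glo, 30 min, room temperature) in CAR-stimulated cells: HepG2-CYP2B6-hCAR double-stable line exposed 24 hr at 37 C to compound in a 15-point series plus 50 nM CITCO.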

[5] = target: Nuclear receptor subfamily 1 group I member 3 (Homo sapiens) (UniProt Q14994); experiment: qHTS assay to identify small molecule agonists of the constitutive androstane receptor (CAR) signaling pathway (AID 1224839); also: nearly all actives have a fitted effect of over 15% in size; also: potency is read from the fitted curve at half-maximal effect
Outline: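 Luminescence read-out (ONE-Glo, 30 min, room temperature) from double-stable HepG2-CYP2B6-hCAR cells exposed 24 h to 15-point compound series in presence of 0.75 uM PK11195 final.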

[6] = qHTS assay to identify small molecule antagonists of the estrogen related receptor signaling pathway with the pleiotropic PPARgamma coactivator (PGC) from Tox21 10K library - cell viability counter screen (AID 1224840; active = well fitted cell-killing curve with a large enough effect in the repeat runs, not every such curve was filed as active; also: nearly all actives have a fitted effect of over 40% in size; also: potency is read from the fitted curve at half-maximal effect)
Outline: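 Counter-screen for cytotoxicity: after 17.5 h compound exposure at 37 C, CellTiter-Fluor reagent added to PGC/ERR cells for 30 min and fluorescence read. Cells were seeded at 2,000 per well 6 h before dosing.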

[7] = qHTS assay to identify small molecule antagonists of the estrogen related receptor signaling pathway with the pleiotropic PPARgamma coactivator (PGC) from Tox21 10K library (AID 1224841; call rule not given here; also: actives are mostly falling curves and most rising ones were filed inactive; nearly all actives have a fitted effect of over 50% in size; also: potency is read from the fitted curve at half-maximal effect)
Outline: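 Luminescence (One-Glo, 30 min at room temperature) after 18 h compound treatment at 37 C of PGC/ERR reporter cells plated at 2,000 cells/well and settled 6 h beforehand.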

[8] = qHTS assay to identify small molecule agonists of the estrogen related receptor signaling pathway with the pleiotropic PPARgamma coactivator (PGC) from Tox21 10K library (AID 1224842); also: nearly all actives have a fitted effect of over 15% in size; also: potency is read from the fitted curve at half-maximal effect
Outline: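 PGC/ERR reporter cells (NTP line) were seeded 2,000 per well, rested 6 h at 37 C/5% CO2, then pin-dosed with compounds in DMSO for 18 h at 37 C; luciferase read by One-Glo luminescence after 30 min at room temperature.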

[9] = target: Thyrotropin receptor (Homo sapiens) (UniProt P16473); experiment: qHTS assay to identify small molecule agonists of the thyroid stimulating hormone receptor (TSHR) signaling pathway (AID 1224843; calls by dose curve; also: nearly all actives have a fitted effect of over 45% in size)
Outline: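 Compounds are titrated over 15 concentrations, in triplicate, onto TSHR-HEK293 cells seeded at 800/well. Plates sit 30 min at room temperature before cAMP-d2 and anti-cAMP cryptate are added; signal is read after a further hour.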

[10] = qHTS assay to identify small molecule agonists of the hypoxia (HIF-1) signaling pathway - cell viability counter screen (AID 1224844; calls by dose curve; also: nearly all actives have a fitted effect of over 50% in size)
Outline: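 Cytotoxicity measured by CellTiter-Glo ATP luminescence in the wells also read for beta-lactamase signal. Cells were HRE-bla ME-180 (2,000/well, 0.5% dialyzed FBS), exposed to compounds for 17 h at 37C.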

Measured: Potency

Chain of Thyrotropin receptor (Homo sapiens) (P16473 whole entry, looked up): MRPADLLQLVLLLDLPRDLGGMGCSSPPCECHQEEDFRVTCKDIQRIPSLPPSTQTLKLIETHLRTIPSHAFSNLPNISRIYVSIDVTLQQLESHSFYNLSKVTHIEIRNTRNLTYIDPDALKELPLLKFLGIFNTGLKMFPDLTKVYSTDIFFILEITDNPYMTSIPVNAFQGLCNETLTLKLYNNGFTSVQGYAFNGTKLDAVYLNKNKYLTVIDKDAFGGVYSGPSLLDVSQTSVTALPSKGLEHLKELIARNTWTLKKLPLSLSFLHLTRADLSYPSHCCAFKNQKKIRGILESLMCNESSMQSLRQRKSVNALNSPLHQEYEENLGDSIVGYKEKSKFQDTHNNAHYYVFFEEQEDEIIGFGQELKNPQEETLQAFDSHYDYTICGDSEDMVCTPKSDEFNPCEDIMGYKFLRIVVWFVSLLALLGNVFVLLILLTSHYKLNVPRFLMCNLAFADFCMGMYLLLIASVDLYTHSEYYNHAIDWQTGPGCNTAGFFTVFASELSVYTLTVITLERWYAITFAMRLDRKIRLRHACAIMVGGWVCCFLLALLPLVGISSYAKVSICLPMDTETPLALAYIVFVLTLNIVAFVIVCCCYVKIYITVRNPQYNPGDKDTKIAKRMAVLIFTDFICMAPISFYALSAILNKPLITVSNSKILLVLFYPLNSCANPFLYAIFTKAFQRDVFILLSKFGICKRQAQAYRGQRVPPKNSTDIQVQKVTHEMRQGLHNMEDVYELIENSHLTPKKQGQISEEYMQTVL
Chain of Nuclear receptor subfamily 1 group I member 3 (Homo sapiens) (Q14994 whole entry, looked up): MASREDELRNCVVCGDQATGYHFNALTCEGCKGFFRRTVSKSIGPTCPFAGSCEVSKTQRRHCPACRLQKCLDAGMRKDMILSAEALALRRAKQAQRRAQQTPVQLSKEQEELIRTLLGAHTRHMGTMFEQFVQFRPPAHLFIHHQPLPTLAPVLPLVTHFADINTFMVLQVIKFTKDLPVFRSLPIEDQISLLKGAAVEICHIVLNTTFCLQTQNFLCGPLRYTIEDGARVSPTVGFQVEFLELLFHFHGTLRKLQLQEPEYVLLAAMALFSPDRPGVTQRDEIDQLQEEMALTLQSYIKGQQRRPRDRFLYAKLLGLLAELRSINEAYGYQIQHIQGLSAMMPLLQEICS
Chain of Luciferin 4-monooxygenase (Photinus pyralis) (P08659 whole entry, looked up): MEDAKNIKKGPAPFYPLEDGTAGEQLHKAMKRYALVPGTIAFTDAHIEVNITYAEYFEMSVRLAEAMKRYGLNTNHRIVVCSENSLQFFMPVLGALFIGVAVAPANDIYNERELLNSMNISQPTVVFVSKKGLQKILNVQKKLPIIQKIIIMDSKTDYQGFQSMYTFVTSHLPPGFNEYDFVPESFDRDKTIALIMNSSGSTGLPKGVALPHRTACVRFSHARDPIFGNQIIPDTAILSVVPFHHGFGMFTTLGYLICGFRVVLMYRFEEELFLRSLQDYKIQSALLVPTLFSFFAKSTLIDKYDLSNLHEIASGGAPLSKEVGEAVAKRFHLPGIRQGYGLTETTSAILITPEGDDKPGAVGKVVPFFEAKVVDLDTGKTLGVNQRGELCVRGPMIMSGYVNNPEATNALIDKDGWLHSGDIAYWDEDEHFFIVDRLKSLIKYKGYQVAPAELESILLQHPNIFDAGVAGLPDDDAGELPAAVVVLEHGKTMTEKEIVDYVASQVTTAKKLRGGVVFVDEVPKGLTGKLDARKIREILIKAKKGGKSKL

c1ccc(CNc2ncnc3c2ncn3C2CCCCO2)cc1 (stereo not drawn)
inactive: [2] | [3] | [4]
active: [1] 39.9 µM | [5] 9.69 µM

SCCc1cnccn1
inactive: all assays above

Cc1ccc(Nc2c(F)cccc2Cl)c(CC(=O)O)c1
not listed: [10]
inactive: all other assays above

COC1CCC=CO1 (stereo not drawn)
inactive: all assays above

O=C(Oc1ccccc1)c1ccc2ccccc2c1O
active: [1] 2.52 µM | [5] 54.5 µM | [8] 9.69 µM
not listed: [9] | [10]
inactive: all other assays above

Nc1c(Cl)cc(Cl)cc1[N+](=O)[O-]
active: [8] 5.45 µM
not listed: [10]
inactive: all other assays above

CC(C)Cc1ccc(CC(=O)O)cc1
not listed: [9]
inactive: all other assays above

CCC(CO)(CO)[N+](=O)[O-]
inactive: all assays above

O=C(O)CCC(=O)OC[C@@H](NC(=O)C(Cl)Cl)[C@H](O)c1ccc([N+](=O)[O-])cc1
inactive: [1] | [2] | [3] | [4] | [5] | [6]

CC(C)CC(O)CC(C)C
inactive: all assays above

Nc1cccc2c(N)cccc12
inactive: [4]
active: [1] 39.9 µM | [2] 24.3 µM | [3] 24.3 µM | [5] 24.3 µM

CC(C)c1ccc(C#N)cc1
inactive: all assays above

O=C(O)c1ccc(O)cc1O
inactive: all assays above

CCCCCCCC(=O)Oc1c(Br)cc(C#N)cc1Br
active: [7] 43.1 µM
inactive: all other assays above

CCCCCCCCCCCCCC(=O)OCC(O)CO (stereo not drawn)
not listed: [10]
inactive: all other assays above

CCNc1nc(N)nc(Cl)n1
active: [4] 24.3 µM
not listed: [10]
inactive: all other assays above

CCN(Cc1cccc(S(=O)(=O)O)c1)c1ccc(C(=C2C=CC(=[N+](CC)Cc3cccc(S(=O)(=O)O)c3)C=C2)c2ccccc2S(=O)(=O)[O-])cc1
inactive: [5] | [8]
active: [1] 20.1 µM | [2] 34.5 µM | [3] 34.5 µM | [4] 15.4 µM | [6] 27.4 µM | [7] 8.67 µM

CC12CC3CC(C)(C1)CC(N)(C3)C2
inactive: all assays above

CC1C(C)(C)C2=C(C(=O)CCC2)C1(C)C (stereo not drawn)
not listed: [10]
inactive: all other assays above

CN=C(N)NC(=O)Nc1c(C)cccc1C
inactive: all assays above

O=C(NS(=O)(=O)/C=C/c1ccccc1)c1ccc(F)cc1Cl
active: [8] 13.7 µM
inactive: all other assays above

O=C(O)c1cccc(Oc2ccccc2)c1
not listed: [10]
inactive: all other assays above

COc1cc(NS(=O)(=O)c2ccc(N)cc2)nc(C)n1
inactive: all assays above

CCO[Si](C)(CCCOCC1CO1)OCC (stereo not drawn)
not listed: [10]
inactive: all other assays above

COC(=O)c1sccc1S(N)(=O)=O
inactive: all assays above

CCC1CCC(CCC(=O)O)C1 (stereo not drawn)
inactive: all assays above

O=C1CC[C@@H](C(=O)O)N1
inactive: all assays above

CCCCCCCC(=O)OCCCCCC
inactive: all assays above

C=Cc1ccc(OC(C)=O)cc1
inactive: all assays above

ClC1=C(Cl)C1(Cl)Cl
not listed: [10]
inactive: all other assays above

CC(=O)Oc1cccc(O)c1
inactive: all assays above

COc1ccc(CCN(C)CCCN2CCc3cc(OC)c(OC)cc3CC2=O)cc1OC
inactive: [1] | [2] | [3] | [4] | [5]

N[C@@H](Cc1cc(I)c(O)c(I)c1)C(=O)O
inactive: all assays above

CC(=O)OCC(=O)[C@@]1(OC(C)=O)[C@@H](C)C[C@H]2[C@@H]3C[C@H](F)C4=CC(=O)C=C[C@]4(C)[C@@]3(F)[C@@H](O)C[C@@]21C
inactive: [1] | [2] | [3] | [4] | [5] | [6]

CC(=O)OCC1=C(C(=O)O)N2C(=O)[C@@H](NC(=O)CSc3ccncc3)[C@H]2SC1
inactive: all assays above

Oc1ccc2c(c1)Cc1ccccc1-2
active: [1] 31.7 µM | [5] 61.1 µM
not listed: [10]
inactive: all other assays above

O=C1c2ccccc2C(=O)c2c(O)ccc(O)c21
active: [5] 48.6 µM | [7] 0.545 µM
not listed: [9]
inactive: all other assays above

CCN(Cc1cccc(S(=O)(=O)O)c1)c1ccc(C(=C2C=CC(=[N+](CC)Cc3cccc(S(=O)(=O)O)c3)C=C2)c2ccc(O)cc2S(=O)(=O)[O-])cc1
inactive: [5] | [8]
active: [1] 10.8 µM | [2] 16.6 µM | [3] 29.5 µM | [4] 11.7 µM | [6] 33.1 µM | [7] 16.6 µM

CSSc1ccoc1C
not listed: [7] | [8] | [10]
inactive: all other assays above

CC(C(=O)O)c1ccc(C(=O)c2cccs2)cc1 (stereo not drawn)
not listed: [7] | [8]
inactive: all other assays above

Nc1ccc(F)cc1
not listed: [9]
inactive: all other assays above

CN1C(CSCC(F)(F)F)Nc2cc(Cl)c(S(N)(=O)=O)cc2S1(=O)=O (stereo not drawn)
not listed: [7] | [10]
inactive: all other assays above

O=C1OC[C@H](Cc2cccc(O)c2)[C@H]1Cc1cccc(O)c1
not listed: [7] | [8]
inactive: all other assays above

O=C(O)c1cccc(C[C@@H]2COc3ccc(OCc4nc5cc(F)ccc5s4)cc3[C@@H]2O)c1
not listed: [7] | [8]
inactive: all other assays above

CC(C)(C(=O)c1cccnc1)c1cccnc1
not listed: [7] | [8] | [10]
inactive: all other assays above

O=C(NC(Cc1cc(=O)[nH]c2ccccc12)C(=O)O)c1ccc(Cl)cc1 (stereo not drawn)
not listed: [7] | [8]
inactive: all other assays above
